aSyn rescue: rescues yeast growth from alpha-synuclein toxicity; 0.14% of 370,000 active; AID 652106; Yeast expressing alpha-synuclein, growth rescue, BacTiter-Glo, 24 h; Potency, µM (titrated, usually from 46.1 µM), inactives show at the highest dose growth rescue (activation), actives largely listed as activators; note: % of control where 0% means no effect; nearly all actives have a fitted effect of over 65% in size
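Screening used galactose-induced yeast with toxic alpha-synuclein levels, exposed to compound for 24 hr at 30 deg C. Cell growth, read with BacTiter-Glo luminescence, gave the measured signal.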
Rango dissoc inh: inhibitors of RanGTP-induced Rango-importin beta complex dissociation; Biochemical FRET Rango-importin beta, RanGTP-induced dissociation; Potency, µM (series often up to 46.1 µM), for the others: at the top dose activity change, negative = inhibition; 0.071% of 340,000 active; AID 540253; calls by dose curve; note: % of control where 0% means no effect; nearly all actives have a fitted effect of over 45% in size
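Two FRET readings bracket the reaction: one 5 min after compound meets Rango–importin beta, another 45 min after RanGTP-RCC1 (0.6 uM Ran, 0.2 uM RCC1, 2 mM GTP) is added. Only the second defines inhibition.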
S-ASM inh: human S-ASM enzyme inhibition. placental ASM, HMU-PC fluorogenic substrate, 60 min. Potency, µM (series often up to 57.5 µM), for the others: at the highest dose activity change, negative = inhibition, hits mostly inhibitors. 0.006% of 340,000 active
Target sequence (P17405 47-631 limits assumed): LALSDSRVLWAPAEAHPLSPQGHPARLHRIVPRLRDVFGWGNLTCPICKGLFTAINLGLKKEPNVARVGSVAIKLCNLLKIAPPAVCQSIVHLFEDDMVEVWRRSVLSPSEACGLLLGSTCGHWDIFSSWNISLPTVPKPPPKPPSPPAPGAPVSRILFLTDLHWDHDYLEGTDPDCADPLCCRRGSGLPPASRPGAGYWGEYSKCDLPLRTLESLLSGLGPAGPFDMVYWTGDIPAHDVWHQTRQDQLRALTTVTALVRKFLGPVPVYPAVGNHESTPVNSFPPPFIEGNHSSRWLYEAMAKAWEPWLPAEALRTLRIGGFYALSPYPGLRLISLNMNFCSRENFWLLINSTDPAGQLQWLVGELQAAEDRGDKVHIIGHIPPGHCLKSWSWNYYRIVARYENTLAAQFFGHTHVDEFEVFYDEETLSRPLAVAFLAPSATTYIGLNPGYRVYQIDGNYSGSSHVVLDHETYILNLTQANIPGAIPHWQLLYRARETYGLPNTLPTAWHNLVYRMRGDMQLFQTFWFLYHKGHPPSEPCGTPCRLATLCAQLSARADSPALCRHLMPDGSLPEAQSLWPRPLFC
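Human placenta-derived ASM preincubated with compound 10 min at room temperature, then reacted with 9 uM (final) fluorogenic HMU-PC substrate for 60 min at 37 C. Stop solution raises pH to 10; fluorescence read at Ex 386/Em 447 nm.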
Abeta yeast res: compounds reversing amyloid beta toxicity in yeast; 0.063% of 410,000 active; Potency, µM (top dose mostly 46.1 µM), actives largely listed as activators; AID 1347071; yeast expressing A-beta42, growth rescue, OD600, 48 h; response scale: 0% DMSO, 100% iron-clioquinol control; note: nearly all actives have a fitted effect of over 55% in size
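Yeast growth medium received pinned compounds, then yeast cells expressing toxic A-beta were added; plates incubated at 30 C for 48 hr. Growth read as absorbance at 600 nm, normalized to DMSO and equimolar FeCl3 plus clioquinol controls.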
Rango-impB inh: prevents formation of the Rango-importin beta complex. AID 540263. Potency, µM (titrated, usually from 92.2 µM), without a hit: at the highest dose inhibition of complex formation. Rango CFP/YFP FRET sensor + importin beta, 45 min. 0.031% of 340,000 active; calls by dose curve;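 note: 0% = DMSO wells and 100% = buffer wells lacking importin beta; nearly all actives have a fitted effect of over 15% in size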
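FRET biosensor Rango (snurportin 1 IBB between N-terminal EYFP and C-terminal Cerulean), 50 nM in PBS/1 mM DTT/0.02% Tween-20/0.1% BSA, preincubated 5 min RT with compound; 0.125 microM importin beta added, 45 min RT, CFP/YFP FRET ratio read.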
TDP43 rescue: TDP-43 toxicity inhibition in yeast | TDP-43 expressing yeast growth rescue, BacTiter-Glo, 24 h | Potency, µM (series often up to 46.1 µM), inactives show at the highest dose growth rescue (activation), hits mostly activators | 1.8% of 410,000 active | AID 652104; note: % of control where 0% means no effect; nearly all actives have a fitted effect of over 50% in size
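Cell-based yeast growth screen: TDP-43 expression induced in galactose, inoculum OD600=0.02 after raffinose pregrowth to mid-log. Read-out BacTiter-Glo luminescence at 24 hr, 30 deg C; inhibition of toxicity seen as signal increase.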
* = called active by the depositor; [ ] = remark or other dose. Sampled rows, rich in hits. Any-hit rate of the full collection: about 2%. Unless noted, calls come from the whole dose curve; as a rule, active = well fitted curve in the direction sought with a large enough effect; inconclusive = small, poorly fitted or top-dose-only effect, or another doubt; inactive = no such curve, though single readings can be large; an effect the other way counts as inactive or inconclusive. Potency is the fitted concentration of half-maximal effect.

For CCCN(CCC)S(=O)(=O)c1ccc(N2CCCCS2(=O)=O)cc1 the results were Abeta yeast res inactive and TDP43 rescue 12%[9.22 µM].
COc1ccc(C(=O)/C=C/C(=O)N(Cc2ccc3c(c2)OCO3)C(C(=O)NC2CCCCC2)c2ccncc2)c(O)c1 (stereo not given) was read as aSyn rescue inconclusive, Rango dissoc inh -4%, S-ASM inh 13%, Abeta yeast res inactive, Rango-impB inh -4% and TDP43 rescue inconclusive.
Oc1ccc2ccccc2c1CNc1ccc(Br)cc1 was read as aSyn rescue 10%, Rango dissoc inh -12%, S-ASM inh -2%, Abeta yeast res inactive, Rango-impB inh 0% and TDP43 rescue 8%.
Screening CC(=O)c1cccc(NC(=O)/C=C/c2ccc([N+](=O)[O-])s2)c1 returned aSyn rescue -6%, Rango dissoc inh inconclusive, S-ASM inh -1%, Abeta yeast res inactive, Rango-impB inh inconclusive and TDP43 rescue -10%.
Screening O=C(CSc1c2c(nc3cc(Cl)ccc13)CCCC2)N1CCN(c2ccccc2)CC1 returned Abeta yeast res inactive and TDP43 rescue 20µM*.
Screening CN(C(=O)CCc1nc(-c2ccccc2F)no1)c1ccc(Cl)cc1 returned Abeta yeast res inactive and TDP43 rescue 22µM*.
`CCOC(=O)C1=CCN(S(=O)(=O)c2ccccc2)C1c1ccccc1` (stereo not given) gave aSyn rescue 5%, Abeta yeast res inactive and TDP43 rescue inconclusive.
COC(=O)C1=C(C)Nc2nc(-c3ccccc3)nn2C1c1ccc(C)o1 (stereo not given) was read as aSyn rescue -12%, Rango dissoc inh -2%, S-ASM inh -6%, Abeta yeast res 11µM*, Rango-impB inh -5% and TDP43 rescue 0%.
`CCc1cccc(C)c1NC(=O)c1cc(S(=O)(=O)N2CCN(c3ccccc3)CC2)ccc1F` gave Abeta yeast res inactive and TDP43 rescue 18%.
Clc1cccc2sc(N3CCOCC3)nc12 was read as aSyn rescue 6%, Rango dissoc inh 1%, S-ASM inh 2%, Abeta yeast res inactive, Rango-impB inh -4% and TDP43 rescue 23%.
For Cc1ccc(S(=O)(=O)Nc2cccc3cccnc23)c([N+](=O)[O-])c1 the results were aSyn rescue 18µM*, Rango dissoc inh -4%, S-ASM inh -1%, Abeta yeast res inactive, Rango-impB inh 0% and TDP43 rescue 7.9µM*.
Screening CSc1ccc(Cn2c(C)c(C(=O)NCc3ccc4c(c3)OCO4)sc2=O)cc1 returned aSyn rescue -7%, Abeta yeast res inconclusive and TDP43 rescue 20µM*.
For COc1ccccc1CNC(=O)C1CCCN(c2nc3ccccc3n3cccc23)C1 (stereo not given) the results were Abeta yeast res inactive and TDP43 rescue 5%.
Screening Cc1ccc(C(=O)OCc2cc(=O)n3c(C)csc3n2)s1 returned aSyn rescue -2%, Rango dissoc inh -7%, S-ASM inh -2%, Abeta yeast res inactive, Rango-impB inh 0% and TDP43 rescue 22µM*.
`Cc1cccc(-c2nc(CSCC(=O)NCCc3ccc(Cl)cc3)c(C)o2)c1` gave Abeta yeast res inactive and TDP43 rescue 25µM*.
Screening COC(=O)c1cc(S(=O)(=O)N2CCN(c3cccc(C)c3)C(C)C2)c[nH]1 (stereo not given) returned aSyn rescue 7%, Rango dissoc inh -7%, S-ASM inh 0%, Abeta yeast res inactive, Rango-impB inh -1% and TDP43 rescue -2%.
Screening Cc1ccc(F)cc1C(=O)N1CCCCC1c1cc(C(=O)Nc2ccccc2)no1 (stereo not given) returned aSyn rescue 12%, Abeta yeast res inactive and TDP43 rescue 0%.
For O=C1NC(=O)c2cc(NC(=O)C3COc4ccccc4O3)ccc21 (stereo not given) the results were aSyn rescue -3%, Rango dissoc inh 1%, S-ASM inh -3%, Abeta yeast res inactive, Rango-impB inh -4% and TDP43 rescue -1%.
O=C(Oc1c(-c2ccccc2)c(=O)n2c3c(cccc13)CC2)c1cccc([N+](=O)[O-])c1 was read as aSyn rescue inconclusive, Rango dissoc inh 1%, S-ASM inh -17%, Abeta yeast res 14µM*, Rango-impB inh -2% and TDP43 rescue -29%[1.82 µM].

Source: PubChem (National Center for Advancing Translational Sciences (NCATS))
